# Test results: PubChem BioAssay (EPA / NIEHS)
# Inconclusive results are not listed. Some compounds were tested as several samples or in several runs, with calls that do not always agree. Activity calls are given as the source filed them. How the source made its calls, unless noted: active means hit-call score of the fitted dose curve at least 0.9, where 1 is the maximum; inconclusive means response in the unintended direction; inactive means score below 0.9.
# Target: zebrafish Thyroid Hormone Receptor alpha (TRa), thraa (gene 30670) (UniProt Q98867)
# Sequence (Q98867 whole entry, looked up, the tested form may be a part): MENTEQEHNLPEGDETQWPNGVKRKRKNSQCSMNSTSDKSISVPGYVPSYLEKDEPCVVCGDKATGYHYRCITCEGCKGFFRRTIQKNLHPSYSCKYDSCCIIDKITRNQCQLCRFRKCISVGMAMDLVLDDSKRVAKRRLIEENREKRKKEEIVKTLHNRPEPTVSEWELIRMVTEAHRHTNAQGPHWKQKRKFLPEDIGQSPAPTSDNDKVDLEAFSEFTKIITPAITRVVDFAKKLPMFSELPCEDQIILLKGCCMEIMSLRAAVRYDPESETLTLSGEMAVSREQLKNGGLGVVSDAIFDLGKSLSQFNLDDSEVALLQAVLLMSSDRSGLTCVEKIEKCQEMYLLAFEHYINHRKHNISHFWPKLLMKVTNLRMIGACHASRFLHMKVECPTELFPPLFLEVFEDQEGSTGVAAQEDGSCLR
# Test: ATG_zfTRa_XSP2: Attagene TRANS-FACTORIAL Multi-Species (XSP1) HepG2 Assay for zebrafish Thyroid Hormone Receptor alpha (TRa) (AID 2283832);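 further: actives raise zebrafish TRa-Gal4 reporter transcript above DMSO baseline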
# Procedure, shortened: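 Transient transfection of human HepG2 with GAL4-UAS reporter units, then 24 h chemical treatment. RNA isolated, reverse-transcribed, PCR-amplified, FAM-labelled, HpaI-digested and run on capillary electrophoresis. Gain-of-signal relative to DMSO.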
row,Compound,outcome
1,CCCCCCCCOC(=O)c1ccc(O)cc1,inactive
2,C#C[C@]1(O)CC[C@H]2[C@@H]3CCc4cc(O)ccc4[C@H]3CC[C@@]21C,inactive
3,O=c1cc(-c2ccc(O)cc2)oc2cc(O)cc(O)c12,inactive
4,CC/C(=C(\c1ccccc1)c1ccc(OCCN(C)C)cc1)c1ccccc1,inactive
5,CCCCCC(=O)O[C@]1(C(C)=O)CC[C@H]2[C@@H]3CCC4=CC(=O)CC[C@]4(C)[C@H]3CC[C@@]21C,inactive
6,CC(C)(C)c1ccc(S)cc1,inactive

# System: zebrafish Peroxisome Proliferator-activated Receptor gamma (PPARg), gene 557037
# Test: ATG_zfPPARg_XSP2: Attagene TRANS-FACTORIAL Multi-Species (XSP2) HepG2 Assay for zebrafish Peroxisome Proliferator-activated Receptor gamma (PPARg) (AID 2283833);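 further: reporter mRNA from a zebrafish PPARg GAL4 chimera measured by RT-PCR and capillary electrophoresis; actives increase reporter signal over DMSO so AC50 reflects activation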
# Procedure, shortened: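 HepG2, transient MRTU transfection, 24 h compound; zfPPARg-GAL4 reporter mRNA by RT-PCR + capillary electrophoresis; gain-of-signal vs DMSO.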
Compound,outcome,AC50
CCCCCCCCOC(=O)c1ccc(O)cc1,inactive,–
O=c1cc(-c2ccc(O)cc2)oc2cc(O)cc(O)c12,inactive,–
CC/C(=C(\c1ccccc1)c1ccc(OCCN(C)C)cc1)c1ccccc1,inactive,–
CCCCCC(=O)O[C@]1(C(C)=O)CC[C@H]2[C@@H]3CCC4=CC(=O)CC[C@]4(C)[C@H]3CC[C@@]21C,–,132 µM (active)

# System: turtle Thyroid Hormone Receptor, alpha (TRa), gene 101949057
# Test: ATG_trTRa_XSP2: Attagene TRANS-FACTORIAL Multi-Species (XSP1) HepG2 Assay for turtle Thyroid Hormone Receptor, alpha (TRa) (AID 2283834);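 further: hits raise reporter mRNA over the DMSO baseline so AC50 marks activators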
# Procedure, shortened: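 Multiplexed TRANS reporter assay; HepG2 carrying NR-Gal4 constructs treated 24 h. mRNA of the GAL4-UAS reporter quantified via labelled RT-PCR fragments on a genetic analyzer, vs DMSO negative control.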
Compound,outcome,AC50
CCCCCCCCOC(=O)c1ccc(O)cc1,inactive,–
C#C[C@]1(O)CC[C@H]2[C@@H]3CCc4cc(O)ccc4[C@H]3CC[C@@]21C,inactive,–
O=c1cc(-c2ccc(O)cc2)oc2cc(O)cc(O)c12,inactive,26.7 µM (active)
CC(C)(C)c1ccc(S)cc1,inactive,–

# System: not listed separately
# Test: ATG_M_61_XSP2: Attagene TRANS-FACTORIAL Multi-Species (XSP2) HepG2 Assay for M61 Transcription Factor (Internal Marker) (AID 2283835; active means hit-call score of the fitted dose curve at least 0.9, where 1 is the maximum; inactive means score below 0.9;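 further: active means a rise in signal above the DMSO baseline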)
# Method: ATG_XSP2_multi-species_TRANS is a cell-based, multiplexed assay created by modifying the existing Attagene TRANS-FACTORIAL system to include a panel of nuclear receptors from some or all the following species: human (Homo sapiens), mouse (Mus musculus), frog (Xenopus laevis), zebrafish (Danio rerio), chicken (Gallus gallus), and turtle (Chrysemys picta). The ECOTOX-FACTORIAL format uses HepG2, a human liver cell line, with measurements taken at 24 hours after chemical dosing in a 24-well plate. Xsp2 included 3 nM 6-alpha-fluorotestosterone and 1.5 nM norgestrel to stimulate the androgen receptor.ATG_M_61_XSP2 is one of 29 assay components measured or calculated from the ATG_XSP2_multi-species_TRANS assay. It is designed to make measurements of mRNA induction, a form of inducible reporter, as detected with fluorescence intensity signals by Reverse transcription polymerase chain reaction (RT-PCR) and Capillary electrophoresis technology.This assay endpoint, ATG_M_61_XSP2, was analyzed in the positive analysis fitting direction relative to DMSO as the negative control and baseline of activity. Using a type of inducible reporter, measures of mRNA for gain-of-signal activity can be used to understand the background control at the transcription factor-level as they relate to the gene. Furthermore, this assay endpoint can be referred to as a secondary readout, because this assay has produced multiple assay endpoints where this one serves a background control function. To generalize the intended target to other relatable targets, this assay endpoint is annotated to the background measurement intended target family, where the subfamily is internal marker.
# Human liver HepG2 cells are transiently transfected with multiple reporter transcription units (MRTUs) in 6-well plates using FuGene 6 reagent (Roche; 3 ml FuGene/1 mg DNA). The MRTU constructs are regulated by a cis-regulating element (promoter). […] A major difference between the CIS and TRANS system is that in CIS activities of endogenous TFs are measured, whereas the TRANS assay evaluates changes in activities of exogenous, chimeric NR-Gal4 proteins. […] At the end of 24 hour incubation, total RNA was isolated using TriZol reagent (Invitrogen). The isolated RNA is then reverse-transcribed using oligo(dT) primer and Mo-MLV reverse transcriptase (Invitrogen) with DNAse I (Ambion) treatment for 30 min. The one-tenth of the produced cDNA was amplified by PCR using Taq DNA polymerase (Invitrogen) and two reporter sequence-specific primers. The PCR products were fluorescently labeled by primer extension with 6-arboxyfluorescein (6-FAM) 5'-labeled reporter sequence-specific primer (2 min at 95 C, 20 s at 68 C and 10 min at 72 C) and these products were digested with 5U of HpaI (New England Biolabs) for 2h at 37 C. The fragments were purified using Qiaquick PCR columns (Qiagen), analyzed on an ABI 3130xL genetic analyzer (Applied Biosystems) with peak positions identified by using a set of X-rhodamine (ROX)-labeled MapMarker1000 molecular weight standards (BioVentures). The raw capillary electrophoresis data was processed using Attagraph software (Attagene).
row,Compound,outcome
1,CCCCCCCCOC(=O)c1ccc(O)cc1,inactive
2,C#C[C@]1(O)CC[C@H]2[C@@H]3CCc4cc(O)ccc4[C@H]3CC[C@@]21C,inactive
3,CC/C(=C(\c1ccccc1)c1ccc(OCCN(C)C)cc1)c1ccccc1,inactive
4,CCCCCC(=O)O[C@]1(C(C)=O)CC[C@H]2[C@@H]3CCC4=CC(=O)CC[C@]4(C)[C@H]3CC[C@@]21C,inactive
5,CC(C)(C)c1ccc(S)cc1,inactive

# Target: zebrafish Thyroid Hormone Receptor beta (TRb), thrb (gene 30607) (UniProt Q9PVE4)
# Sequence (Q9PVE4 whole entry, looked up): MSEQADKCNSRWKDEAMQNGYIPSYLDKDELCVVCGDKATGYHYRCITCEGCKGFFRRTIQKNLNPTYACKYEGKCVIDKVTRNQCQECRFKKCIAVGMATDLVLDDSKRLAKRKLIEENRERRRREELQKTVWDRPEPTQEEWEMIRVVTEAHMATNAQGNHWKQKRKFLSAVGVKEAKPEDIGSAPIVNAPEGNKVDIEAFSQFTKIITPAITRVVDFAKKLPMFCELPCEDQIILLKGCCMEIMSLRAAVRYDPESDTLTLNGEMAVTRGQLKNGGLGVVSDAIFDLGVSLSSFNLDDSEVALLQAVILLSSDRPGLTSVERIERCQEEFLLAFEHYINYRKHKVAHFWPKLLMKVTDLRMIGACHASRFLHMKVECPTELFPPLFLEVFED
# Test: ATG_zfTRb_XSP2: Attagene TRANS-FACTORIAL Multi-Species (XSP1) HepG2 Assay for zebrafish Thyroid Hormone Receptor beta (TRb) (AID 2283836)
# Procedure, shortened: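 Human liver HepG2, transient MRTU transfection (NR-Gal4 chimeras, GAL4-UAS reporters); 24 h compound exposure; total RNA → oligo(dT) RT → PCR → 6-FAM label → HpaI cut → CE fluorescence. DMSO = negative control/baseline.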
row,Compound,outcome
1,CCCCCCCCOC(=O)c1ccc(O)cc1,inactive
2,C#C[C@]1(O)CC[C@H]2[C@@H]3CCc4cc(O)ccc4[C@H]3CC[C@@]21C,inactive
3,O=c1cc(-c2ccc(O)cc2)oc2cc(O)cc(O)c12,inactive
4,CC/C(=C(\c1ccccc1)c1ccc(OCCN(C)C)cc1)c1ccccc1,inactive
5,CCCCCC(=O)O[C@]1(C(C)=O)CC[C@H]2[C@@H]3CCC4=CC(=O)CC[C@]4(C)[C@H]3CC[C@@]21C,inactive
6,CC(C)(C)c1ccc(S)cc1,inactive
